Our source for the Potency values is PubChem BioAssay (Tox21).

“And” between values parts separate entries of the source, which are not always exact repeats. Equal values may be shown once. Where a structure was tested more than once in an assay, its records may differ in their call. The source made the active and inactive calls. Unless noted, calls come from the whole dose curve; as a rule, active = well fitted curve in the direction sought with a large enough effect in the repeat runs; inconclusive = weak or mixed curves; inactive = no such curve, though single readings can be large; an effect the other way counts as inactive or inconclusive. Starred links: 1 amine or outer side, 2 acyl side, 3 side chain; linkers in the order of their positions; H or OH if unused. Positions of bridges follow the written chain, without caps; N, C: chain ends. Non-standard residues stand in square brackets, D forms with d. Residues, ends and D or L forms follow the SMILES beside them. Chains are numbered I, II in the order given. Actinocin(9to1) = Cc1c2oc3c(C)ccc(C(=O)[*:1])c3nc-2c(C(=O)[*:2])c(N)c1=O; NMeV = CN[C@H](C(=O)O)C(C)C; Sar = CNCC(=O)O

Assay [1] is described as follows: qHTS assay to identify small molecule antagonists of the thyroid receptor (TR) signaling pathway (AID 743065). Note: nearly all actives have a fitted effect of over 55% in size. Note: potency is the fitted concentration of half-maximal effect. A digest of the protocol:
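GH3.TRE-Luc rat pituitary cells (two TREs driving luciferase) were dosed with compound, then stimulated with 1 nM T3 (final) for 23.5 h at 37 C. ONE-Glo luminescence was the read-out, with CellTiter-Fluor fluorescence as the cytotoxicity counter-screen.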
(In general: In qHTS, concentration-response curves come from the screen itself.)

Assay [2] concerns thyroid hormone receptor (rat, GH3 cells). The experiment in a line: qHTS assay to identify small molecule agonists of the thyroid receptor (TR) signaling pathway (AID 743066; calls by dose curve).
Assay [3] concerns the target Estrogen receptor (Homo sapiens) (UniProt P03372). Briefly: qHTS assay to identify small molecule antagonists of the estrogen receptor alpha (ER-alpha) signaling pathway (AID 743069; active = well fitted curve in the direction sought with a large enough effect in the signal ratio in the repeat runs, not every such curve was filed as active; inconclusive = weak or mixed curves, or effect the other way; inactive = no such curve, though single readings can be large or run the other way; the % refers to the signal ratio; note: potency is the fitted concentration of half-maximal effect). A digest of the protocol: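 Beta-lactamase FRET fluorescence is read after 2 hr at room temperature with LiveBLAzer B/G substrate. Before that, ER-alpha-bla HEK293 cells sit 4 hr after plating, then receive compound plus 17beta-estradiol and incubate 18 hr at 37C.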

Assay [4] can be described thus: qHTS assay to identify small molecule antagonists of the estrogen receptor alpha (ER-alpha) signaling pathway - cell viability counter screen (AID 743074; calls by dose curve;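 note: HEK293 cells carrying ER-alpha-UAS-bla reporter stimulated with 17beta-estradiol; nearly all actives have a fitted effect of over 45% in size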).
For assay [5], the target named is Estrogen receptor (Homo sapiens) (UniProt P03372). The experiment in a line: qHTS assay to identify small molecule agonists of the estrogen receptor alpha (ER-alpha) signaling pathway (AID 743075; calls by dose curve;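 note: HEK293 GripTite cells with ER-alpha and UAS-driven beta-lactamase reporter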).
Chain of Estrogen receptor (Homo sapiens) (P03372 whole entry, looked up): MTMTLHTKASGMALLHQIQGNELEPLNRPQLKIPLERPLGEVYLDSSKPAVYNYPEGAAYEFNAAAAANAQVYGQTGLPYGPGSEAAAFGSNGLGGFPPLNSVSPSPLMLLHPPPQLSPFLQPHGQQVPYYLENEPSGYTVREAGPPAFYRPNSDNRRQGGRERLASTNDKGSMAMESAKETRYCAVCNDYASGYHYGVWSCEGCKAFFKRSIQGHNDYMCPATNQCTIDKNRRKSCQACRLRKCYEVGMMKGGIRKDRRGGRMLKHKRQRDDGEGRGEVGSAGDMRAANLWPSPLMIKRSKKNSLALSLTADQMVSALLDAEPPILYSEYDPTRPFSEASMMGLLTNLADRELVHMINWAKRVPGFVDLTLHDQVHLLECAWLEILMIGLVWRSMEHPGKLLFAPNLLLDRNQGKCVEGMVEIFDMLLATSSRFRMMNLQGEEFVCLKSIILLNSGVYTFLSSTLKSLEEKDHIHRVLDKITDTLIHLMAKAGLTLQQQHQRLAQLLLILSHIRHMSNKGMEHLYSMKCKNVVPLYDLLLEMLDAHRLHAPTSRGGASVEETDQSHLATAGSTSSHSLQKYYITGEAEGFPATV
The target is the same in assay [6]. The experiment in a line: qHTS assay to identify small molecule agonists of the estrogen receptor alpha (ER-alpha) signaling pathway using the BG1 cell line (AID 743079). Note: nearly all actives have a fitted effect of over 20% in size.
A short description of assay [7]: qHTS assay to identify small molecule antagonists of the estrogen receptor alpha (ER-alpha) signaling pathway using the BG1 cell line (AID 743080; calls by dose curve;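 note: BG1 cells stimulated with 17beta-estradiol alongside compound; nearly all actives have a fitted effect of over 25% in size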; note: potency is the fitted concentration of half-maximal effect). In short, it runs like this:
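Luminescence from a 4×ERE-luciferase reporter in BG1-Luc-4E2 cells served as read-out. Cells, pre-cultured 5 days in stripped-serum phenol-red-free medium, were exposed to compound with 17beta-estradiol co-stimulation for 21.5 h at 37 C.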

Assay [8] in a line: qHTS assay to identify small molecule antagonists of the estrogen receptor alpha (ER-alpha) signaling pathway using the BG1 cell line - cell viability counter screen (AID 743081).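 Note: compound given together with 17beta-estradiol as the ER stimulus; nearly all actives have a fitted effect of over 45% in size.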 Note: potency is the fitted concentration of half-maximal effect.
The next assay addresses Aromatase (Homo sapiens) (UniProt P11511). The experiment in a line: qHTS assay to identify aromatase inhibitors (AID 743083). Note: nearly all actives have a fitted effect of over 55% in size. Note: potency is the fitted concentration of half-maximal effect.
Assay [9] can be described thus: qHTS assay to identify aromatase inhibitors - cell viability counter screen (AID 743084).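 Note: cells stimulated with testosterone during compound exposure; nearly all actives have a fitted effect of over 55% in size.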 Note: potency is the fitted concentration of half-maximal effect.
Assay [10] concerns the target Aryl hydrocarbon receptor (Homo sapiens) (UniProt P35869). The experiment in a line: qHTS assay to identify small molecule that activate the aryl hydrocarbon receptor (AhR) signaling pathway (AID 743085).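 Note: HG2L7.5c1 human HepG2 liver cells with stably integrated DRE-driven firefly reporter; series mostly up to about 70 µM; nearly all actives have a fitted effect of over 15% in size.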 In short, it runs like this: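 A multiplexed format paired cell viability (CellTiter-Fluor fluorescence) with AhR-dependent luciferase output (ONE-Glo luminescence) in the same wells of HepG2 DRE-luc cells after 24 h compound exposure at 37C.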

Assay [11] in a line: qHTS assay to identify small molecule that activate the aryl hydrocarbon receptor (AhR) signaling pathway - cell viability counter screen (AID 743086). Note: nearly all actives have a fitted effect of over 45% in size. Note: potency is the fitted concentration of half-maximal effect. A digest of the protocol:
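HepG2-AhR-luc (HG2L7.5c1) cells, 4000/well, treated 24 h at 37 C with compound; viability measured as CellTiter-Fluor fluorescence after 30 min in the same wells as the luciferase read.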

In assay [12] the target is Peroxisome proliferator-activated receptor gamma (Homo sapiens) (UniProt P37231). Briefly: qHTS assay to identify small molecule agonists of the peroxisome proliferator-activated receptor gamma (PPARg) signaling pathway (AID 743094; active = well fitted activation curve with a large enough effect in the signal ratio in the repeat runs, not every such curve was filed as active; inconclusive = weak or mixed curves, or effect the other way; inactive = no such curve, though single readings can be large or run the other way; the % refers to the signal ratio). In short, it runs like this: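 Fluorescence-based beta-lactamase readout in HEK293H PPARg UAS-bla cells after 17 h compound exposure (37C) and 1 h B/G FRET substrate incubation at room temperature.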
Chain of Peroxisome proliferator-activated receptor gamma (Homo sapiens) (P37231 whole entry, looked up): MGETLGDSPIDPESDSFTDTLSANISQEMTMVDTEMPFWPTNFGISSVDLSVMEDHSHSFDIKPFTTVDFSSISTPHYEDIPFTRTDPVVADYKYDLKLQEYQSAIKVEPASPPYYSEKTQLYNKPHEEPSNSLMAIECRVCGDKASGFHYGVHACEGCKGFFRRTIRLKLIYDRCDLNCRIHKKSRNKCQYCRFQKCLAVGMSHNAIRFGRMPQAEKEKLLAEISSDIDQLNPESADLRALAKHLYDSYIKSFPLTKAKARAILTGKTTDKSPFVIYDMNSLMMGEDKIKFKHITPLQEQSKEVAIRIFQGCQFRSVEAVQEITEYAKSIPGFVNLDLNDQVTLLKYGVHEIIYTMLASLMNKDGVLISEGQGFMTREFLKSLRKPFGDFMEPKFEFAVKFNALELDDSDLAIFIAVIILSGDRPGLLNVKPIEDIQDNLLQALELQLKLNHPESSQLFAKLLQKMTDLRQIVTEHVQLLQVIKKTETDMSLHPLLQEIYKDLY

The nature of assay [13]: qHTS assay to identify small molecule antagonists of the peroxisome proliferator-activated receptor gamma (PPARg) signaling pathway - cell viability counter screen (AID 743194). Note: nearly all actives have a fitted effect of over 55% in size. A digest of the protocol: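 Cytotoxicity counter screen in PPARg-bla HEK293H cells, same wells as reporter assay. Compounds plus 50 nM rosiglitazone (final) for 17 h at 37 C, then viability read by CellTiter-Glo luminescence.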

Assay [14] in a line: qHTS assay for small molecule agonists of the antioxidant response element (ARE) signaling pathway (AID 743202; active = well fitted activation curve with a large enough effect in the signal ratio in the repeat runs, not every such curve was filed as active; inconclusive = weak or mixed curves, or effect the other way; inactive = no such curve, though single readings can be large or run the other way; the % refers to the signal ratio; note: potency is the fitted concentration of half-maximal effect). In short, it runs like this:
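HepG2 ARE-bla reporter line, 2,000 cells/well; 5 h preincubation 37 C/5% CO2; compound (DMSO) 16 h 37 C; B/G FRET substrate 2 h RT; fluorescence intensity.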

Assay [15] in a line: qHTS assay for small molecule agonists of the antioxidant response element (ARE) signaling pathway - cell viability counter screen (AID 743203; calls by dose curve; note: nearly all actives have a fitted effect of over 55% in size). A digest of the protocol: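 Parallel cytotoxicity read-out for the ARE-bla screen: HepG2 reporter cells, 16 hrs with compounds, then CellTiter-Glo luminescence.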
Assay [16] can be described thus: qHTS assay for small molecule activators of the heat shock response signaling pathway (AID 743210; active = well fitted activation curve with a large enough effect in the signal ratio in the repeat runs, with a control signal flat, not every such curve was filed as active; inconclusive = weak or mixed curves; the % refers to the signal ratio;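 note: HeLa cells with beta-lactamase reporter driven by heat shock elements; series mostly up to about 63 µM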). In short, it runs like this:
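Beta-lactamase reporter read-out: FRET substrate fluorescence after 2.5 h at RT, following 5 h compound treatment at 37 C of HeLa cells carrying HSE-driven bla reporter; quantitative HTS format.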

The nature of assay [17]: qHTS assay to identify small molecule agonists of the peroxisome proliferator-activated receptor delta (PPARd) signaling pathway - cell viability counter screen (AID 743211). Note: nearly all actives have a fitted effect of over 55% in size. Note: potency is the fitted concentration of half-maximal effect. In short, it runs like this: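 Tox21 library compounds, delivered in DMSO, were incubated 17 h with PPARd-bla HEK293H cells; cytotoxicity was taken from CellTiter-Glo luminescence read 30 min after reagent addition.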

Assay [18] is described as follows: qHTS assay for small molecule activators of the heat shock response signaling pathway - cell viability counter screen (AID 743209). Note: nearly all actives have a fitted effect of over 50% in size. Note: potency is the fitted concentration of half-maximal effect. A digest of the protocol: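 To flag cytotoxic compounds, HSE-bla HeLa cells plated at 1500 cells/well were dosed for 5 h at 37 C, followed by the reporter FRET read and then CellTiter-Glo, with luminescence recorded 30 min after reagent addition.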

Assay [19] concerns the target Peroxisome proliferator-activated receptor gamma (Homo sapiens) (UniProt P37231). Briefly: qHTS assay to identify small molecule antagonists of the peroxisome proliferator-activated receptor gamma (PPARg) signaling pathway (AID 743191; calls by dose curve; note: series mostly up to about 63 µM; nearly all actives have a fitted effect of over 30% in size). A digest of the protocol:
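GeneBLAzer PPARg UAS-bla HEK293H cells, 5 h post-plating, exposed to compounds 17 h at 37C. LiveBLAzer B/G FRET substrate added for 1 h at room temperature; beta-lactamase reporter read by fluorescence intensity.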

Chain of Aromatase (Homo sapiens) (P11511 whole entry, looked up): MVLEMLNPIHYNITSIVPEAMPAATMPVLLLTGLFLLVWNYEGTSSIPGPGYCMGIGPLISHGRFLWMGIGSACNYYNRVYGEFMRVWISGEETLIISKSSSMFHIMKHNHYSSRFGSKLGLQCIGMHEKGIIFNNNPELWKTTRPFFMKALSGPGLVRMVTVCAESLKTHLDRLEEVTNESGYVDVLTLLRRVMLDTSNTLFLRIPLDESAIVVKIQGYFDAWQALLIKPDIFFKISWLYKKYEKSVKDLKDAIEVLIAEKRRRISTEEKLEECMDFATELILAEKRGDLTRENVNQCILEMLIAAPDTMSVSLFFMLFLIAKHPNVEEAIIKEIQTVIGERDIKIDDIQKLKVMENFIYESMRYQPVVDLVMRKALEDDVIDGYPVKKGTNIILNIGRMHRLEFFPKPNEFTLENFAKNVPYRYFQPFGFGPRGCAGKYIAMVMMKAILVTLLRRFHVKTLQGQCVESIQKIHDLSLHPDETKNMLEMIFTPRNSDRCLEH
Chain of Aryl hydrocarbon receptor (Homo sapiens) (P35869 whole entry, looked up): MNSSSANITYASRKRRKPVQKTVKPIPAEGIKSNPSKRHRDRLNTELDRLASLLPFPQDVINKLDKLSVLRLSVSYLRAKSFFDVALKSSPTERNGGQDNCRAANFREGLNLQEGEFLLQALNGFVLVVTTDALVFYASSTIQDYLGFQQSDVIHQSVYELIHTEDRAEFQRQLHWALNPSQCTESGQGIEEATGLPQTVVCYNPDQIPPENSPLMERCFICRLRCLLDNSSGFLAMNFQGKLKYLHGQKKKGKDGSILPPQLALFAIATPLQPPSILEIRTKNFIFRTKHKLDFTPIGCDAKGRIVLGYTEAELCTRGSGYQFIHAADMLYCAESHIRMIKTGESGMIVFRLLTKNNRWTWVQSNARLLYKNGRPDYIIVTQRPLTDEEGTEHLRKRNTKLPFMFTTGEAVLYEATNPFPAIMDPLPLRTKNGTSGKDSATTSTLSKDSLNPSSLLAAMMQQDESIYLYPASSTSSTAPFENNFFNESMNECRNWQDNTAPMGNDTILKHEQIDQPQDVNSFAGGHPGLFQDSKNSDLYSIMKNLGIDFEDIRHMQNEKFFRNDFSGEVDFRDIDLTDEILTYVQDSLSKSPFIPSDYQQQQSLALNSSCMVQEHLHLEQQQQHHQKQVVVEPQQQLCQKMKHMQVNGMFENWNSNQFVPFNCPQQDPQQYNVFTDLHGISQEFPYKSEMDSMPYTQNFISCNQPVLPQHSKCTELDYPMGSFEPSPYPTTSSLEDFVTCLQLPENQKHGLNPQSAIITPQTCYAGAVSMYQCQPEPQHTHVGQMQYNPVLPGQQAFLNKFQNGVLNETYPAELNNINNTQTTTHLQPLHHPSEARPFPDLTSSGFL

Regarding `CC[C@@H](N)CO`, the Potency result in assay [1], in assay [2], in assay [3], in assay [4], in [5] and in [6] was “inactive” throughout. The Potency result (in [7]; in [8]; in the assay with Aromatase (Homo sapiens); in [9]; in [10]; in [11]) was “inactive” each time. The Potency result in assay [12], in [13], in assay [14], in [15], in [16] and in assay [17] was “inactive” each time.

Turning to `CCc1ccc(C(c2ccc(CC)cc2)C(Cl)Cl)cc1`, the Potency result in [1], in assay [2], in assay [3], in assay [5], in assay [7] and in assay [8] was “inactive” each time. Besides, the Potency entry (with Aromatase (Homo sapiens); in assay [9]; in assay [10]; in [11]; in [12]; in assay [13]) was “inactive” each time. For the same molecule, the Potency entry in assay [14], in assay [15], in [18], in assay [16] and in [17] was “inactive” in each case.

As to `CCC(CO)(CO)COCC(CC)(CO)CO`, the Potency entry (in [1]; in [2]; in assay [8]; with Aromatase (Homo sapiens); in [9]; in [10]) was “inactive” each time. Also, the Potency result in assay [11], in assay [12], in assay [13], in [14], in assay [15] and in [18] was “inactive” in each case. Further, the Potency result in [16] and in assay [17] was “inactive” each time.

Consider `OCCOCCN1CCN(C(c2ccccc2)c2ccc(Cl)cc2)CC1` (centres undefined), for which, in assay [1], the Potency was 23.7 µM (active) and 47.9 µM (active). Besides, the Potency entry (in assay [2]; in assay [4]; in assay [8]; in the assay with Aromatase (Homo sapiens); in assay [9]; in assay [12]) was “inactive” in each case. Besides, the Potency entry in [13], in assay [14], in [15], in [18] and in assay [17] was “inactive” in each case.

For the molecule `Cc1c2oc3c(C)ccc(C(=O)N[C@@H]4C(=O)N[C@H](C(C)C)C(=O)N5CCC[C@H]5C(=O)N(C)CC(=O)N(C)[C@@H](C(C)C)C(=O)O[C@@H]4C)c3nc-2c(C(=O)N[C@@H]2C(=O)N[C@H](C(C)C)C(=O)N3CCC[C@H]3C(=O)N(C)CC(=O)N(C)[C@@H](C(C)C)C(=O)O[C@@H]2C)c(N)c1=O` (I: T[dV]P[Sar][NMeV] / II: T[dV]P[Sar][NMeV]; ester I:1-I:C, II:1-II:C; linker I:N-II:N via Actinocin(9to1)), the Potency is 4.2 nM (active) in assay [1]; 53.5 nM [inconclusive] (active) and 13.4 nM [inconclusive] (active) in [3]; 84.1 nM (active) and 10.6 nM (active) in assay [7]; 15 µM (active) and 13.3 µM (active) in assay [8]; 94.4 nM (active) and 1.7 nM (active) with Aromatase (Homo sapiens); 7.48 µM (active) in assay [9]. In addition, the Potency in assay [11] is 18.8 nM (active) and 14.9 µM (active); in assay [17], 26.8 µM (active) and inactive. Besides, the Potency entry in assay [2], in [5], in assay [10] and in assay [16] was “inactive” each time.

For the molecule `CN1C(=O)c2ccc([N+](=O)[O-])cc2C1=O`, the Potency result in assay [1], in assay [2], in assay [3], in assay [5], in [6] and in [7] was “inactive” each time. For the same molecule, the Potency result (in assay [8]; in the assay with Aromatase (Homo sapiens); in assay [9]; in [10]; in assay [11]; in assay [12]) was “inactive” each time. The Potency entry in [19], in [13], in assay [15], in assay [18], in assay [16] and in assay [17] was “inactive” each time.

On to `C=CC(=O)OCCCCCCOC(=O)C=C`, for which the Potency is 27.6 µM (active) and 43.3 µM (active) in assay [1]; 10.9 µM (active) in assay [14]; 17.4 µM (active) in assay [18]; 49.6 µM (active) in assay [17]. Moreover, the Potency result in [2], in assay [4], in assay [6], in assay [8], in [10] and in [11] was “inactive” throughout. The Potency result in [13] and in [15] was “inactive” in each case.

Regarding `Cc1cccc2n[nH]nc12`, the Potency entry in assay [1], in [2], in assay [4], in [8], in [11] and in assay [13] was “inactive” in each case. Besides, the Potency result in [14], in [15], in assay [18], in [16] and in assay [17] was “inactive” in each case.
